In the supplement of paper PMC10981050:
Values joined by “and” are separate entries in the source; they are usually repeats but may differ in a detail not shown here. Equal values may be shown once. Where a name gives a salt, the structure may show the parent alone.

Experiments:
Test in all cases: cell viability relative to vehicle control; higher = less cytotoxic
Details in all cases: 10 µM
K562 = test system: K562
Method in brief: (§1)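 CRISPR-edited mutant clones and isogenic wild-type clones from four leukaemia lines were screened against Selleck bioactive, kinase and epigenetic probe libraries, with identity-inconsistent compounds excluded. Each compound was acoustically dispensed at a single 10 µM dose into 384-well plates holding 2000 cells in 50 µL medium per well. After 48 h the supernatant was removed and CellTiter-Glo luminescence was read. Viability was expressed as percent of the on-plate vehicle control and analysed in Genedata Screener.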

MARIMO = test system: MARIMO
Method in brief: as §1

MOLM14 = test system: MOLM14
Method in brief: as §1

OCI-AML2 = test system: OCI-AML2
Method in brief: as §1

Row | Structure (SMILES) | cell viability (K562; SRSF2 genotype: SRSF2 P95H/wt) | cell viability (K562; SRSF2 genotype: SRSF2 wt/wt) [%] | cell viability (MARIMO; SRSF2 genotype: SRSF2 P95H/wt) [%] | cell viability (MARIMO; SRSF2 genotype: SRSF2 wt/wt) [%] | cell viability (MOLM14; SRSF2 genotype: SRSF2 P95H/wt) [%] | cell viability (MOLM14; SRSF2 genotype: SRSF2 wt/wt) [%] | cell viability (OCI-AML2; SRSF2 genotype: P95H/wt) [%] | cell viability (OCI-AML2; SRSF2 genotype: wt/wt) [%]
1 | Oc1cc(O)c2c(c1)OC(c1ccc(O)c(O)c1)C(OC1(c3ccc(O)c(O)c3)Oc3cc(O)cc(O)c3C(O)C1O)C2 (stereo unspecified) [Proanthocyanidins] | 102% and 105% | 104 | 107 | 98.7 | 89.9 | 102 | 92.6 | 101
2 | O=C(O)/C=C/c1ccc(O)c(O)c1 [Caffeic acid] | 99.1% and 100% | 94.3 | 94.2 | 105 | 97.7 | 101 | 76.2 | 92.7
3 | Nc1ccc(-c2cccc(C(=O)Nc3cnc4nc(N5CCOCC5)oc4c3)n2)cn1 | 96.8% and 100% | 91.5 | 98.3 | 91.6 | 86 | 87.5 | 103 | 93.7
4 | COC(=O)C1=CC[C@@]23CC[C@@H]([C@@](C)(/C=C/C=C(\C)C(=O)O)OC2=O)[C@@]3(OC(C)=O)CC1 [Pseudolaric Acid B] | 18.7% and 39.2% | 33.1 | 6.72 | 9.79 | 15.9 | 3.39 | 8.39 | 11.6
5 | Cc1nc(NC(=O)N2CCC[C@H]2C(N)=O)sc1-c1csc(C(C)(C)C)n1 | 98.3% and 99.5% | 89.9 | 64.9 | 63.3 | 72 | 86.6 | 61.8 | 61.9
6 | FC(F)c1nc2ccccc2n1-c1nc(N2CCOCC2)nc(N2CCOCC2)n1 | 71.3% and 77.2% | 70 | 49.4 | 43.4 | 32 | 32.9 | 13.8 | 27.2
7 | CC1=C(/C=C/C(C)=C/C=C/C(C)=C\C(=O)O)C(C)(C)CCC1 [Isotretinoin] | 91.5% and 95.7% | 87.2 | 69.3 | 76.9 | 65.4 | 81.5 | 15.7 | 41.8
8 | NCCOc1cc(C(=O)Nc2cc(OCCN)c3ccccc3n2)nc(C(=O)Nc2cc(OCCN)c3ccccc3n2)c1 [Pyridostatin Trifluoroacetate Salt] | 87.7% and 94.2% | 72.6 | 83.8 | 84.5 | 57.4 | 33.6 | 6.12 | 17.8
9 | COc1cc([C@@H]2c3cc4c(cc3[C@@H](O[C@@H]3O[C@@H]5CO[C@@H](c6cccs6)O[C@H]5[C@H](O)[C@H]3O)[C@H]3COC(=O)[C@H]23)OCO4)cc(OC)c1O [Teniposide (Vumon)] | 8.79% and 17.8% | 6.27 | 3.97 | 2.15 | 0.52 | 0.37 | 0.66 | 0.72
10 | N#CC(c1ccc(Cl)cc1)c1c(Cl)cc(-n2ncc(=O)[nH]c2=O)cc1Cl (stereo unspecified) [Diclazuril] | 101% and 88.5% | 85.2 | 83.8 | 94.7 | 84.4 | 86.3 | 91.3 | 80.8
11 | CNc1ncc2cc(-c3cc(NC(=O)NCCC(C)(C)C)c(F)cc3C)c(C)nc2n1 | 14.9% and 29.3% | 22 | 36.9 | 34.9 | 27.2 | 23.9 | 31.7 | 34.6
12 | CCC[C@H](NC(=O)/C(C#N)=C/c1cccc(Br)n1)c1ccccc1 [Degrasyn (WP1130)] | 11.2% and 17.4% | 9.59 | 2.97 | 1.3 | 0.32 | 0.25 | 0.67 | 0.8
13 | COC(=O)C=Cc1ccc(O)cc1 [Methyl 4-hydroxycinnamate] | 95% and 87.9% | 82.3 | 83.5 | 97.5 | 85.6 | 95.2 | 105 | 105
14 | Cc1cc(NS(=O)(=O)c2ccc(N)cc2)no1 [Sulfamethoxazole] | 94.6% and 85.2% | 92.6 | 89.7 | 95.6 | 99.8 | 91.1 | 85.2 | 95.5
15 | CCCCOC(=O)c1ccccc1Nc1cccc(C(F)(F)F)c1 [Ufenamate] | 101% and 100% | 99.2 | 93 | 102 | 103 | 109 | 110 | 110
16 | CCN(CC)CCNC(=O)c1c(C)[nH]c(/C=C2\C(=O)Nc3ccc(F)cc32)c1C [Sunitinib] | 22.8% and 26.6% | 17.6 | 23.4 | 23.4 | 0.2 | 0.37 | 0.48 | 2.85
17 | O=C(O)CNC(=O)c1ccccc1 [Hippuric acid] | 103% and 104% | 106 | 101 | 112 | 98.4 | 107 | 103 | 101
18 | COc1ccccc1OCCNCC(O)COc1cccc2[nH]c3ccccc3c12 (stereo unspecified) [Carvedilol] | 51.6% and 66.2% | 52.8 | 53 | 56.8 | 53.6 | 56.4 | 56.1 | 56.2
19 | O=C(O)C=C(CC(=O)O)C(=O)O [cis-Aconitic acid] | 109% and 108% | 101 | 102 | 113 | 102 | 103 | 97.9 | 106
20 | O=C(Nc1cccc2cccnc12)c1ccc(N2C(=O)C3C4C=CC(C4)C3C2=O)cc1 (stereo not drawn) [IWR-1-endo] | 95.8% and 94% | 101 | 100 | 103 | 111 | 118 | 97.9 | 98.8
21 | Cn1ncc(Cl)c1-c1cc(C(=O)N[C@H](CN)Cc2cccc(F)c2)sc1Cl | 49.3% and 45.9% | 51 | 67.5 | 63.7 | 34.9 | 37.3 | 33.6 | 48.6

Row | Structure (SMILES) | cell viability (K562; SRSF2 genotype: SRSF2 P95H/wt) | cell viability (K562; SRSF2 genotype: SRSF2 wt/wt) [%] | cell viability (MARIMO; SRSF2 genotype: SRSF2 P95H/wt) [%] | cell viability (MARIMO; SRSF2 genotype: SRSF2 wt/wt) [%] | cell viability (MOLM14; SRSF2 genotype: SRSF2 P95H/wt) [%] | cell viability (MOLM14; SRSF2 genotype: SRSF2 wt/wt) [%] | cell viability (OCI-AML2; SRSF2 genotype: P95H/wt) [%] | cell viability (OCI-AML2; SRSF2 genotype: wt/wt) [%]
22 | N#CC(=Cc1ccc(O)c(O)c1)C(=O)NCc1ccccc1 [AG-490 (Tyrphostin B42)] | 101% and 99.8% | 91 | 78.5 | 92.8 | 95.9 | 103 | 90.4 | 93.7
23 | CC1(C)CC[C@]2(C(=O)O[C@@H]3O[C@H](CO)[C@@H](O)[C@H](O)[C@H]3O)CC[C@]3(C)C(=CC[C@@H]4[C@@]5(C)CC[C@H](O[C@@H]6O[C@H](C(=O)O)[C@@H](O)[C@H](O)[C@H]6O[C@@H]6O[C@H](CO)[C@@H](O)[C@H](O)[C@H]6O)C(C)(C)[C@@H]5CC[C@]43C)[C@@H]2C1 [Ginsenoside Ro] | 101% and 95.6% | 95.9 | 102 | 110 | 100 | 98.5 | 97.8 | 109
24 | NCCNc1ccc(NCCN)c2c1C(=O)c1ccncc1C2=O [Pixantrone Maleate] | 18.2% and 23.9% | 20.5 | 10.7 | 7.14 | 0.24 | 0.35 | 0.25 | 0.85
25 | CC(C)(c1ccc(OCC(O)CO)cc1)c1ccc(OCC(O)CCl)cc1 (stereo unspecified) | 82.3% and 81.7% | 85.8 | 83.5 | 104 | 86 | 90.9 | 84.8 | 86.5
26 | C=C1CCC[C@]2(C)C[C@@H]3OC(=O)C(C)=C3C[C@@H]12 [Atractylenolide II] | 107% and 105% | 99.7 | 96.8 | 102 | 101 | 106 | 103 | 106
27 | CCN(CC)C(=O)/C(C#N)=C/c1cc(O)c(O)c([N+](=O)[O-])c1 [Entacapone] | 101% and 105% | 107 | 101 | 102 | 102 | 102 | 114 | 97.4
28 | CCCCCCCCc1ccc(CCC(N)(CO)CO)cc1 [Fingolimod (FTY720) HCl] | 0.63% | 0.58 | 0.4 | 0.42 | 0.4 | 0.39 | 0.36 | 0.44
29 | Cc1ccc2c(c1)c1c(n2CCc2ccc(C)nc2)CCN(C)C1 [Latrepirdine 2HCl] | 88.7% and 89.9% | 80.2 | 73.8 | 82 | 74.4 | 84.6 | 73.7 | 76
30 | CC(O)C(O)c1cnc2nc(N)[nH]c(=O)c2n1 (stereo unspecified) [6-Biopterin] | 98.5% and 106% | 108 | 104 | 107 | 109 | 106 | 104 | 104
31 | Oc1ccc([C@H]2COc3cc(O)ccc3C2)cc1 [Equol] | 90.4% and 101% | 103 | 99.9 | 104 | 95.2 | 104 | 92 | 88.4
32 | COC1=C(OC)C(=O)C(CCCCCCCCCCO)=C(C)C1=O [Idebenone] | 78.7% and 86.7% | 86.9 | 85.6 | 89.6 | 88 | 88.7 | 68.8 | 75.2
33 | C#CC1(O)CC[C@H]2[C@@H]3CCC4=CC(=O)CC[C@@H]4[C@H]3CC[C@@]21CC (stereo partly specified) [Norgestrel] | 100% | 97.1 | 95.6 | 103 | 98.2 | 108 | 122 | 114
34 | CC1=CCC(=C(C)C)C(=O)CC(C)=CCC1 [Germacrone] | 110% and 109% | 111 | 107 | 103 | 110 | 106 | 95.1 | 101
35 | CCCN[C@H]1CCc2nc(N)sc2C1 [Pramipexole dihydrochloride] | 103% and 96.9% | 110 | 103 | 94.2 | 79.1 | 97.8 | 103 | 111
36 | CC(=O)O[C@H]1CC/C(C)=C/CC/C(C)=C/C[C@]2(C(C)C)CC[C@@]1(C)O2 [Incensole acetate] | 85.8% and 85.7% | 91.2 | 85.1 | 89.2 | 68.8 | 67.7 | 84.1 | 85.2
37 | Oc1ccc(OC2CCCCO2)cc1 (stereo unspecified) [Deoxyarbutin] | 104% and 99.3% | 105 | 84.6 | 93.3 | 83.3 | 81.9 | 87.4 | 83.2
38 | CC(C)n1c(/C=C/C(O)CC(O)CC(=O)O)c(-c2ccc(F)cc2)c2ccccc21 (stereo unspecified) [Fluvastatin sodium (Lescol)] | 80.8% and 90.5% | 69.6 | 45.5 | 46.6 | 77.7 | 89.3 | 36.8 | 46.5
39 | C[C@@]12C[C@@]3(O)O[C@@H](O1)[C@]1(COC(=O)c4ccccc4)[C@@H]3C[C@]12O[C@@H]1O[C@H](COC(=O)c2ccccc2)[C@@H](O)[C@H](O)[C@H]1O [Benzoylpaeoniflorin] | 99.7% and 101% | 93.4 | 96.2 | 96.7 | 104 | 97.8 | 93.9 | 102
40 | Cc1cc2c(C(N)=O)cccc2n1-c1nc2c(c(NCc3ccccc3)n1)COCC2 | 0.8% and 0.75% | 0.74 | 0.6 | 1.05 | 0.36 | 0.42 | 0.35 | 0.49
41 | COC(=O)N(C)c1c(N)nc(-c2nn(Cc3ccccc3F)c3ncccc23)nc1N [Riociguat (BAY 63-2521)] | 89.6% and 89.1% | 82.6 | 85 | 99 | 90.2 | 94 | 96.3 | 108
42 | COC[C@H](NC(=O)c1cnc(C)s1)C(=O)N[C@@H](COC)C(=O)N[C@@H](Cc1ccccc1)C(=O)[C@@]1(C)CO1 [Oprozomib (ONX 0912)] | 0.73% and 1.14% | 1.05 | 0.37 | 0.74 | 0.16 | 0.2 | 0.2 | 0.17
